Data taken from the supplement of paper PMC9262897, “Low-cost anti-mycobacterial drug discovery using engineered E. coli” (Nature Communications, 2022).
Where a name gives a salt, the structure may show the parent alone. ± gives the standard deviation of the averaged measurements.

Legend:
Assay in all cases: growth (OD600 after 10 h); higher = more growth (less inhibition)
[1] = tested on: E. coli TESEC Alr+ wild-type control; conditions: compound 0.1 mM; raw OD600 reference: median of DMSO wells 0.241, cell-free background 0.041
Experimental: (§1)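 TESEC Mtb Alr E. coli, or the Alr+ wild-type control, in 384-well plates with Prestwick library compounds at 0.1 mM and 1% DMSO, across arabinose induction levels of 1E3 to 1E7 nM. Growth is read as OD600 after 10 h at 37 °C in triplicate biological replicates.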

[2] = tested on: E. coli TESEC Mtb Alr; conditions: compound 0.1 mM
Experimental: as §1

[3] = tested on: E. coli TESEC Mtb Asd; conditions: compound 0.1 mM
Experimental: (§2)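 TESEC E. coli strains in which the native enzyme is deleted and replaced by arabinose-inducible Mtb Asd, DapB, CysH or TrpD, each grown in its selective medium. Strains were screened against the Prestwick library at 0.1 mM and 1% DMSO in 384-well format at low and high arabinose induction. Growth is read as OD600 after 10 h in triplicate.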

[4] = tested on: E. coli TESEC Mtb DapB; conditions: compound 0.1 mM
Experimental: as §2

[5] = tested on: E. coli TESEC Alr+ wild-type control; conditions: compound 0.1 mM; raw OD600 reference: median of DMSO wells 0.49, cell-free background 0.052
Experimental: (§3)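 TESEC Mtb Alr E. coli (ΔaraC ΔtolC ΔentC Δalr ΔdadX, arabinose-inducible Mtb Alr) or the Alr+ wild-type control strain, grown in defined M9-fructose medium without D-alanine in 96-well plates with Prestwick library compounds at 0.1 mM and 1% DMSO. Low Alr induction is 0.1 µM arabinose and high induction is 10 mM arabinose.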

[6] = tested on: E. coli TESEC Mtb Alr; conditions: compound 0.1 mM; remark: listed apart in the source
Experimental: as §3

[7] = arabinose 1000 nM, raw OD600 reference: median of DMSO wells 0.294, cell-free background 0.041
[8] = arabinose 10000 nM, raw OD600 reference: median of DMSO wells 0.264, cell-free background 0.041
[9] = arabinose 100000 nM, raw OD600 reference: median of DMSO wells 0.201, cell-free background 0.041
[10] = arabinose 1000000 nM, raw OD600 reference: median of DMSO wells 0.193, cell-free background 0.041
[11] = arabinose 10000000 nM, raw OD600 reference: median of DMSO wells 0.146, cell-free background 0.041
[12] = arabinose induction (level): High, raw OD600 reference: median of DMSO wells 0.331, cell-free background 0.041
[13] = arabinose induction (level): Low, raw OD600 reference: median of DMSO wells 0.417, cell-free background 0.041
[14] = arabinose induction (level): High, raw OD600 reference: median of DMSO wells […], cell-free background 0.041
[15] = arabinose induction (level): Low, raw OD600 reference: median of DMSO wells 0.227, cell-free background 0.041
[16] = arabinose 100 nM, raw OD600 reference: median of DMSO wells 0.413, cell-free background 0.052
[17] = arabinose 10000000 nM, raw OD600 reference: median of DMSO wells […], cell-free background 0.052

Structure (SMILES) | growth [1] | growth [2, 7] | growth [2, 8] | growth [2, 9] | growth [2, 10] | growth [2, 11] | growth [3, 12] | growth [3, 13] | growth [4, 14] | growth [4, 15] | growth [5] | growth [6, 16] | growth [6, 17]
CNCC(O)c1ccc(OC(=O)C(C)(C)C)c(OC(=O)C(C)(C)C)c1 (centres undefined) [Dipivefrin hydrochloride] | 0.171 ± 0.01 | 0.239 ± 0.018 | 0.255 ± 0.011 | 0.164 ± 0.016 | 0.0939 ± 0.0013 | 0.142 ± 0.004 | 0.174 ± 0.029 | 0.269 ± 0.048 | 0.188 ± 0.023 | 0.167 ± 0.0099 | 0.394 ± 0.018 | 0.391 ± 0.022 | 0.19 ± 0.014
Cc1nc2n(c(=O)c1CCN1CCC(c3noc4cc(F)ccc34)CC1)CCCC2 [Risperidone] | 0.237 ± 0.0077 | 0.305 ± 0.007 | 0.269 ± 0.014 | 0.175 ± 0.016 | 0.18 ± 0.0097 | 0.146 ± 0.0055 | 0.183 ± 0.032 | 0.315 ± 0.073 | 0.201 ± 0.024 | 0.261 ± 0.019 | 0.47 ± 0.027 | 0.397 ± 0.014 | 0.305 ± 0.023
Cc1c(NC(C)C)c(=O)n(-c2ccccc2)n1C [Isopyrin hydrochloride] | 0.2426 ± 0.0023 | 0.304 ± 0.017 | 0.265 ± 0.004 | 0.229 ± 0.0067 | 0.211 ± 0.0094 | 0.141 ± 0.0042 | 0.29 ± 0.04 | 0.429 ± 0.036 | 0.218 ± 0.019 | 0.268 ± 0.032 | 0.44 ± 0.036 | 0.393 ± 0.0061 | 0.351 ± 0.016
COc1cc(C(=O)N2CCOCC2)cc(OC)c1OC [Trimetozine] | 0.253 ± 0.004 | 0.313 ± 0.014 | 0.2694 ± 0.0015 | 0.22 ± 0.0037 | 0.203 ± 0.023 | 0.14 ± 0.0052 | 0.288 ± 0.0085 | 0.441 ± 0.018 | 0.192 ± 0.02 | 0.229 ± 0.0089 | 0.616 ± 0.021 | 0.401 ± 0.0073 | 0.363 ± 0.0044
CN1C(=O)CC(c2ccccc2)C1=O (centres undefined) [Phensuximide] | 0.244 ± 0.0072 | 0.299 ± 0.0059 | 0.281 ± 0.0045 | 0.183 ± 0.022 | 0.231 ± 0.02 | 0.138 ± 0.011 | 0.338 ± 0.022 | 0.401 ± 0.035 | 0.174 ± 0.0062 | 0.219 ± 0.015 | 0.544 ± 0.076 | 0.431 ± 0.015 | 0.357 ± 0.0052
COc1ccc(C(=O)c2ccccc2)c(O)c1 [Oxybenzone] | 0.114 ± 0.003 | 0.148 ± 0.011 | 0.15 ± 0.004 | 0.151 ± 0.017 | 0.0914 ± 0.0039 | 0.0993 ± 0.0024 | 0.223 ± 0.023 | 0.334 ± 0.01 | 0.186 ± 0.015 | 0.257 ± 0.0051 | 0.27 ± 0.011 | 0.377 ± 0.022 | 0.146 ± 0.021
NS(=O)(=O)c1cc2c(cc1Cl)NC(C(Cl)Cl)NS2(=O)=O (centres undefined) [Trichlormethiazide] | 0.243 ± 0.0058 | 0.296 ± 0.021 | 0.278 ± 0.0046 | 0.2 ± 0.013 | 0.195 ± 0.015 | 0.139 ± 0.0024 | 0.331 ± 0.037 | 0.448 ± 0.033 | 0.191 ± 0.0022 | 0.246 ± 0.041 | 0.631 ± 0.095 | 0.408 ± 0.0097 | 0.357 ± 0.01
CN(Cc1cc(Br)cc(Br)c1N)C1CCCCC1 [Bromhexine hydrochloride] | 0.0422 ± 0.0023 | 0.0459 ± 0.0083 | 0.04107 ± 0.00031 | 0.0454 ± 0.0014 | 0.0423 ± 0.00059 | 0.0454 ± 0.00098 | 0.194 ± 0.028 | 0.0472 ± 0.0019 | 0.04827 ± 0.00047 | 0.0644 ± 0.0038 | 0.0641 ± 0.0033 | 0.0619 ± 0.0019 | 0.0553 ± 0.0034
